BoNT F protease – BoNT/F light chain protease inhibitors, primary screen, biochemical, flow cytometry, MLPCN library. inhibition, % at 10 µM. Multiplex microsphere protease cleavage assay. 0.22% of 360,000 active; in the data active = inhibition above about 35%, passing the limit was not always enough; inconclusive = no clear call, values can overlap the other calls
BoNT-A LC inh2 – BoNT/A light chain protease inhibitors, primary screen, biochemical, flow cytometry, MLPCN library. Botulinum neurotoxin type A light chain protease (Clostridium botulinum A str. ATCC 3502). multiplex microsphere protease substrate cleavage. inhibition, % at 10 µM. 0.17% of 360,000 active. AID 588499, 2011
SARS 3CLpro inh – SARS-CoV 3CLpro protease inhibitors, primary screen, biochemical, quenched FRET. Replicase polyprotein 1ab (Severe acute respiratory syndrome coronavirus), P0C6X7. recombinant SARS-CoV 3CLpro, quenched FRET peptide cleavage. inhibition, % at 6 µM. 0.14% of 290,000 active. AID 1706, 2009; in the data active = inhibition above about 12%
Anthrax LF inh2 – Bacillus anthracis LF protease inhibitors, primary screen, biochemical, multiplex microsphere, MLPCN library; Lethal factor (Bacillus anthracis), P15917; multiplex microsphere protease cleavage assay; inhibition, % at 10 µM; 0.12% of 360,000 active; AID 588501, 2011
Target sequence (P15917 whole entry, looked up): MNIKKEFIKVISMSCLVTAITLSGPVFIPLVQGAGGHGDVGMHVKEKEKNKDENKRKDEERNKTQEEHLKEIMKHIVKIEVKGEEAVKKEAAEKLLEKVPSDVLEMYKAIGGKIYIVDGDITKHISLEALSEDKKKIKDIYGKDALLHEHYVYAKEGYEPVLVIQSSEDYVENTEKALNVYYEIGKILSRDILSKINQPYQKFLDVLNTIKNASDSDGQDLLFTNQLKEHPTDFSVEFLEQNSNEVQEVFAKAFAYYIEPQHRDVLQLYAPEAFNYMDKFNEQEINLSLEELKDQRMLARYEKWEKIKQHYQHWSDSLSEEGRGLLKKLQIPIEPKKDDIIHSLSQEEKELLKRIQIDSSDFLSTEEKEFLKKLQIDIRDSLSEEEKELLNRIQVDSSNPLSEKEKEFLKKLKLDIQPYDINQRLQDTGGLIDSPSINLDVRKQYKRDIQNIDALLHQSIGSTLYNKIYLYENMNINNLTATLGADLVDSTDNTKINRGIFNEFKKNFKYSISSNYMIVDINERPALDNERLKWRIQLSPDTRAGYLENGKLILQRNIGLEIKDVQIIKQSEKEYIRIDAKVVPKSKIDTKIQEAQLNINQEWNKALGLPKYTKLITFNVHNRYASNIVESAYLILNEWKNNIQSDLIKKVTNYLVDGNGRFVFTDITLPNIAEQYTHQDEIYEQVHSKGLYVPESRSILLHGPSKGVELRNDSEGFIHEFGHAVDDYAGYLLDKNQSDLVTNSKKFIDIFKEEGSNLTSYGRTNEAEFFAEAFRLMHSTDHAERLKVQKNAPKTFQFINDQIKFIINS
CCHF vOTU inh – CCHFV vOTU protease inhibitors, primary screen, biochemical, Pep-AMC substrate, fluorescence; inhibition, % at 11.5 µM; 0.55% of 370,000 active; AID 651958, 2012; in the data active = inhibition above about 30%
Autofluor counter – flagged as autofluorescent in microsphere protease counterscreen; fluorescence intensity (concentration not given with the values); compound autofluorescence counterscreen, microsphere flow cytometry; stronger effect = higher value; 3.1% of 360,000 active; AID 624483; in the data active = fluorescence intensity above about 16000; inconclusive = no clear call, values can overlap the other calls
Numbers stand for hits; – = inactive; ? = inconclusive; · = no result shown. An excerpt weighted towards active compounds, which were near 3.9% of everything screened. Rule as the data show it, unless noted: active = inhibition above about 30%; inconclusive = no clear call, values can overlap the other calls; inactive = below that.

SMILES	BoNT F protease	BoNT-A LC inh2	SARS 3CLpro inh	Anthrax LF inh2	CCHF vOTU inh	Autofluor counter
CC(C)Oc1ccc(C(CC(=O)NCc2ccco2)c2ccccc2)cc1 (centres undefined)	–	–	–	–	–	16645
Cn1cnnc1SCC(=O)Nc1ccc2nc(SCc3ccccc3Cl)sc2c1	–	?	–	–	–	25037
CC(C)c1cc(C(C)C)c(S(=O)(=O)N2CCC(C(=O)NCC3COCCO3)CC2)c(C(C)C)c1 (centres undefined)	·	·	·	·	–	·
COCCNC(=O)c1c[nH]c2ccc(S(=O)(=O)N3CCOCC3)cc2c1=O	–	–	–	–	–	–
CC1=C(C(=O)Nc2ccccc2C)C(c2ccc(C)o2)N2C(=O)CSC2=N1 (centres undefined)	–	–	–	–	–	20714
Cc1ccc(-c2nnn(CC(=O)N(CC(=O)NC(C)C)c3cnc4ccccc4c3)n2)o1	–	–	–	–	–	–
Cc1ccc(-n2[nH]c(=O)c3cccnc32)cc1	–	–	–	–	–	16502
Cc1ccc(SCCNS(=O)(=O)c2ccc(F)cc2)cc1	–	–	–	–	–	–
O=C(Cc1ccc(F)cc1)c1ccc(O)cc1O	–	–	–	–	–	19761
CC(=O)N(Nc1ccccc1)c1ccccc1	35	–	–	–	–	–
COc1ccc(CCNC(=O)C2CCN(Cc3nc(-c4ccc(Cl)cc4)oc3C)CC2)cc1OC	–	–	·	–	–	–
CCOc1ccc(C2CC(c3ccccc3)Nc3nc(N)nn32)cc1 (centres undefined)	–	?	–	–	–	18914
Cc1cccc(C)c1NC(=O)[C@H]1CC(=O)O[C@@H]1c1ccccc1	·	·	·	·	–	·
NC(=S)N/N=C/c1ccccc1	–	–	–	–	–	–
Nc1cc(N)c2c(c1)C(=O)c1ccccc1-2	–	–	·	–	–	–
CCN=C1NC(c2ccccc2)C(C(=O)OC)=C(C)N1Cc1ccc(C(F)(F)F)cc1 (centres undefined)	·	·	·	·	–	·
Cc1ccccc1NC(=O)OC1CCC12CCC(c1ccccc1)CC2 (centres undefined)	·	·	·	·	–	·
Cc1ccc(-c2nn(CC(=O)NCC3CCCO3)c(=O)c3ccccc23)cc1 (centres undefined)	–	–	–	–	·	23922
CC1CCCCN1C(=O)CSc1nc2cc3c(cc2c(=O)n1Cc1ccc2c(c1)OCO2)OCO3 (centres undefined)	–	?	–	–	–	21942
Cc1noc(C)c1CSc1nc2ccccc2c(=O)n1-c1ccc(Cl)cc1	–	?	–	–	–	22121
Cc1noc(C)c1CSc1ccc2ccccc2n1	–	–	–	–	–	20444
COc1ccc(C(C(=O)N(C)C2CCCC2)N(Cc2ccc(F)cc2)C(=O)c2cc(C)on2)cc1OC (centres undefined)	·	·	·	·	–	·
COC(=O)[C@]1(C#N)CC(=O)N(Cc2ccc(Cl)cc2)[C@@H]1c1ccccc1	·	·	·	·	–	·
Cc1csc(NC(=O)C2C3C=CC(C3)C2C(=O)O)n1 (centres undefined)	–	?	–	–	–	21611
CCN(CCNC(=O)C1CCCN(Cc2nc(-c3ccc(OC)cc3)oc2C)C1)c1ccccc1 (centres undefined)	–	–	–	–	–	21170
SMILES	BoNT F protease	BoNT-A LC inh2	SARS 3CLpro inh	Anthrax LF inh2	CCHF vOTU inh	Autofluor counter
CC(C)(C)S(=O)(=O)N1C[C@@H]2CC(=O)C=C2[C@H]1CCO	·	·	·	·	–	·
Cc1ccc2nc3c(nc2c1)-c1ccccc1C3=O	–	–	–	–	–	23481
CCOc1c(Br)cc(CNc2ncn[nH]2)cc1OC	–	–	–	–	–	–
CC(CN1CCCCC1)OC(=O)/C=C/c1ccccc1 (centres undefined)	36	–	–	–	–	–
CCN(CC)CCn1c(NCc2ccco2)nc2ccccc21	–	–	–	–	–	21505
CCn1c(COc2ccccc2C)nnc1SCC(=O)N1CCCCC1	–	–	–	–	–	–
O=c1c2ccccc2nc(CN2CCCCCC2)n1-c1ccc(F)cc1	–	–	–	–	–	24642
COc1ccc(C(=O)NC(=S)N(Cc2ccccc2)Cc2ccccc2)cc1	–	–	–	–	–	16570
C=CCN1[C@H](C)COc2cccc(F)c2S1(=O)=O	·	·	·	·	–	·
CCn1c(SCC(=O)Nc2ccc(C(N)=O)cc2)nc2sc(C)c(C)c2c1=O	·	·	·	·	–	·
CCn1c(C(=O)NCc2ccccn2)cc2sccc21	–	–	–	–	–	17121
Cc1c(NS(=O)(=O)c2cc3c(cc2Br)CCN3C(=O)C2CC2)c(=O)n(-c2ccccc2)n1C	·	·	·	·	–	·
CCCCCC(=O)NC1CCCCN(Cc2ccc(Cl)cc2)C1=O (centres undefined)	·	·	·	·	–	·
Cc1ccc([C@H]2C(C(=O)O)=CC[C@@H](c3cccs3)N2S(=O)(=O)c2ccc(C)cc2)cc1	–	–	·	–	–	–
CCOC(=O)N1CCN(C2=C(NS(=O)(=O)c3ccc(Br)cc3)C(=O)c3ccccc3C2=O)CC1	–	–	·	–	–	–
CC1CCCC(C)N1C(=O)COC(=O)CSc1ccc(C(N)=O)cc1[N+](=O)[O-] (centres undefined)	–	–	·	–	–	21171
Cc1cc(C)c2c(n1)nn1c(NCCN3CCOCC3)cc(C)nc21	–	–	–	–	–	23370
CCS(=O)(=O)Nc1ccc2c(c1)C(=O)N(C)[C@@H]1CC[C@H](CC(=O)NCCCN3CCOCC3)O[C@H]1CO2	·	·	·	·	–	·
CC(C)C(=O)c1cc2c(cc1NC(=O)c1cccs1)OCCO2	–	–	–	–	–	23207
COc1cc(OC)c(OC)cc1CNC(=O)c1ccc(S(=O)(=O)N2CCCCC2)cc1	·	·	·	·	–	·
CCOC(=O)c1cc(-c2ccc(OC)cc2)n(CCC(=O)NCCN2CCC(C)CC2)c1C	–	–	–	–	–	–
COc1ccc(C(=O)NCc2cccc(Cl)c2)cc1S(=O)(=O)N1CCOCC1	–	–	·	–	–	–
CC(NC(=O)Nc1ccc(Cl)cc1)C1CCCO1 (centres undefined)	–	–	–	–	–	–
CCN(CC)c1nc2n(c(=O)n1)CCN2CC	–	–	–	–	–	21466
O=C(O)c1ccc(NC(=O)c2ccc3c(c2)C(=O)N(c2ccccc2)C3=O)cc1	38	–	–	–	–	–
SMILES	BoNT F protease	BoNT-A LC inh2	SARS 3CLpro inh	Anthrax LF inh2	CCHF vOTU inh	Autofluor counter
c1ccc(Nc2cc(-c3ccccc3)nc3ncnn23)cc1	–	?	–	–	–	16695
NC(=O)c1ccsc1NC(=O)C1CCCN1S(=O)(=O)c1ccc(Cl)cc1 (centres undefined)	–	–	–	–	–	20384
COc1cccc(C(=O)N(CCN2CCOCC2)Cc2ccc(OC)c(OC)c2)c1	·	·	·	·	–	·
COc1ccc([C@H]2OC(=O)C[C@@H]2C(=O)N2CCN(c3ccccc3Cl)CC2)cc1OC	·	·	·	·	–	·
CCOC(=O)[C@]12CCCCC/C=C\1N(Cc1ccc(OC)cc1)C(=O)[C@H]2CC(=O)N1CCSCC1	·	·	·	·	–	·
Cn1c(SCCc2ccccc2)nnc1-c1ccco1	·	·	·	·	–	·
